{"source": "PubChem BioAssay", "key": {"[1]": {"test": "Wnt pathway potentiators raising nuclear beta-catenin – imaging, WNT3A-conditioned medium, mouse C2C12, NPC library, primary screen (AID 1117326; in the data active = nuclear beta-catenin stimulation mostly above about 4.2%, no sharp cut-off; inactive = mostly below about 10%; also: reference of the scale not given here)", "settings": "stronger effect = higher value"}, "[2]": {"test": "stimulators of insulin release from INS-1E, primary screen, cell-based, 5 mM glucose, NPC library (AID 1117329;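 active = compound raises insulin release from rat beta cells at 5 mM glucose, no numeric limit stated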; also: reference of the scale not given here)", "settings": "rat INS-1E insulin secretion, at 10 µM, stronger effect = higher value"}, "[3]": {"test": "growth inhibition of GSK3B-pretreated HCT116 cells – cell-based, CellTiter-Glo, 0.2 to 20 µM (AID 1117336;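 active = compounds lowering colon cancer cell viability after pretreatment blocking the GSK3B kinase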)", "settings": "HCT116 viability after GSK3B inhibitor, at 20 µM, stronger effect = higher value"}, "[4]": {"test": "inhibition of endothelial tube formation, primary screen, imaging, VEGF stimulated, CD31 staining, tube area, NPC library (AID 1117340;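 active = compound that reduces growth-factor-driven endothelial tube area in a mixed cell culture, no cutoff stated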)", "settings": "VEGF-stimulated ADSC/ECFC co-culture, at 10 µM, stronger effect = higher value"}, "[5]": {"test": "GLP1 release stimulators, primary, NCI-H716, NPC library (AID 1117341;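 active = compound raises GLP1 secretion from the human gut endocrine cells, with no numeric limit stated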; also: reference of the scale not given here)", "settings": "NCI-H716 cells, at 10 µM, stronger effect = higher value"}, "[6]": {"test": "HCT116 colon cancer cell growth inhibition, primary screen, CellTiter-Glo luminescence, NPC library (AID 1117342;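 active = compounds that lower survival of HCT116 colon cancer cells in the luminescence readout, no numeric limit stated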)", "settings": "at 20 µM (top of the series)"}, "[7]": {"test": "reduced SW480 viability measured with CellTiter-Glo, NPC library, primary (AID 1117343;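 active = compounds that lower viability of the colon cancer cells in the luminescence readout, with no numeric limit stated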)", "settings": "CellTiter-Glo luminescence; at 20 µM (top of the series) unless noted"}, "[8]": {"test": "NPC library primary testing for decreased DLD-1 cell viability via CellTiter-Glo (AID 1117346;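 active = compounds that lower survival of DLD-1 colon cancer cells in the luminescence readout, no cutoff given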)", "settings": "DLD-1 viability, CellTiter-Glo luminescence; at 20 µM (top of the series)"}, "[9]": {"tested_on": "Aerobactin synthetase IucA (Klebsiella pneumoniae)", "test": "inhibition of K. pneumoniae IucA enzyme – biochemical, Tocris library, absorbance (AID 1345561; call rule not given here;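 also: 100% = enzyme without compound and 0% = no enzyme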)", "settings": "purified IucA enzyme assay, absorbance (OD) read-out; stronger effect = lower value; concentration not given here"}, "[10]": {"test": "viability loss with induced miR-34 in A549 – imaging, A549 dox-inducible miR-34, nuclei and caspase counts, primary screen (AID 1347080)", "settings": "A549 miR-34 inducible, Hoechst nuclei count, 48 h"}, "[11]": {"test": "galactose survival enhancers in mitochondrial complex I cybrids – cell-based, galactose medium, ATP luminescence, primary screen (AID 1645843;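 active = z-score of at least 1.8 in each of two replicates, scored against plate mean and spread of sample wells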;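 also: positive z means more ATP and so rescue of galactose-driven cybrid death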)", "settings": "complex I mutant cybrid cells, 72 h, stronger effect = higher value"}, "[12]": {"test": "P. berghei load reduction in hepatocytes – cell-based, HepG2, luciferase luminescence, HepG2 viability, primary screen (AID 624349; in the data active = parasite load remaining mostly below about 12%, no sharp cut-off; inactive = mostly above about 10%;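 also: 100% = mean of DMSO negative control wells on the same plate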)", "settings": "P. berghei liver stage in HepG2, luciferase luminescence, concentration not given here; parasite load remaining: stronger effect = lower value; viability: measured here: HepG2 viability without parasites"}, "[13]": {"target": "NAD(+) hydrolase SARM1 (Homo sapiens) (UniProt Q6SZW1)", "sequence (Q6SZW1 whole entry, looked up)": "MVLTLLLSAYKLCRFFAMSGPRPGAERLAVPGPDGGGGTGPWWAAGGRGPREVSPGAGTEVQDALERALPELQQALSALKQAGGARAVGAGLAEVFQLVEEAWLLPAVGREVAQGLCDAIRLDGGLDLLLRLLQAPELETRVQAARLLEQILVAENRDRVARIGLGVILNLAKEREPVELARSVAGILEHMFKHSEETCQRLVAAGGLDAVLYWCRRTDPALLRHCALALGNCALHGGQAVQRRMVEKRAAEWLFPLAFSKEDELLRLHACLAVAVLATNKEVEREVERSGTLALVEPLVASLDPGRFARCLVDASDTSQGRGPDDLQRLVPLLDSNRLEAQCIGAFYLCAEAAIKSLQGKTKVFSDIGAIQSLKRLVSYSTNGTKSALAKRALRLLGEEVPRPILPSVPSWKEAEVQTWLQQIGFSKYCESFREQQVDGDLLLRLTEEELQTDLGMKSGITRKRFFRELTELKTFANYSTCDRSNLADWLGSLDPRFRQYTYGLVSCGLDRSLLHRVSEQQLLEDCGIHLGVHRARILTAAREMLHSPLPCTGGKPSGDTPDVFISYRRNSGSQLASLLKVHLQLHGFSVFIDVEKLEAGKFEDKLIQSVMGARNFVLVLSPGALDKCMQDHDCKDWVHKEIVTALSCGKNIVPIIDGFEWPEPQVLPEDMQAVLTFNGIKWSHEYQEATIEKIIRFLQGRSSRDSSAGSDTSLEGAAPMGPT", "test": "blocking NAD cleavage by SARM1 SAM-TIR – cell lysate, NAD-Glo luminescence (AID 1508614;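 active = compound whose remaining NAD level is above about 45 nM, limit read from the data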)", "settings": "SAM-TIR HEK293T lysate NADase, at 1 µM, stronger effect = higher value"}, "[14]": {"test": "viability loss in pontine glioma line – cell-based, SU-DIPG-XVII, MIPE5.0, CellTiter-Glo, qHTS, dose response (AID 1347060; cut-off not given, nearly all actives have AC50 up to about 26 µM;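 also: cells exposed to compound for 48 hours before viability readout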)", "settings": "CellTiter-Glo ATP luminescence"}, "[15]": {"test": "viability loss in pontine glioma line – cell-based, JHH-DIPG-1, MIPE4.0, CellTiter-Glo, qHTS, dose response (AID 1347062; cut-off not given, nearly all actives have AC50 up to about 27 µM;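 also: cells exposed to compound for two days before readout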)", "settings": "JHH-DIPG-1 viability, CellTiter-Glo ATP luminescence"}, "[16]": {"test": "growth inhibition of DIPG cells – cell-based, MIPE5.0 library, qHTS (AID 1347068; cut-off not given, nearly all actives have IC50 up to about 30 µM;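 also: cells exposed to compound for 48 hours before viability readout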)", "settings": "SU-DIPG-XXV viability"}, "[17]": {"test": "MELAS cybrid and Rieske KO viability enhancers – cell-based, MELAS cybrids, Rieske KO mouse fibroblasts, CellTiter-Glo, primary screen (AID 1508586;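 active = mean z-score across replicates of 1.96 or higher in either the MELAS or the Rieske mutant cell line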;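 also: z relative to plate mean and SD of compound and empty wells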)", "settings": "low glucose"}, "[18]": {"settings": "stronger effect = lower value, cell number ratio, induced over uninduced"}, "[19]": {"settings": "measured here: relative caspase fold change +Dox/-Dox"}, "[20]": {"settings": "measured here: total cells with miR-34 induction, stronger effect = lower value"}, "[21]": {"settings": "measured here: total cells without miR-34 induction"}}, "note": "Values joined by “and” are separate entries in the source; they are usually repeats but may differ in a detail not shown here. Equal values may be shown once. Inconclusive results are not listed. Active and inactive are the calls of the source.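 The calls were made as follows, unless noted: active = compounds whose cell count with miR-34 switched on is under 0.7 times the count with it off; inactive = the rest.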"}
{"smiles": "CCn1ccnc1CC1COc2ccccc2O1", "note": "(configuration not stated)", "values": [{"measurement": "nuclear beta-catenin stimulation", "setting": "[1]; at 10 µM", "value": "1.8% (inactive)"}, {"measurement": "nuclear beta-catenin stimulation", "setting": "[1]; stimulation, at 2 µM", "value": 0.3, "unit": "%"}, {"measurement": "insulin secretion stimulation", "setting": "[2]", "value": "-3.2% (inactive)"}, {"measurement": "viability decrease", "setting": "[3]", "value": "-16.7% (inactive)"}, {"measurement": "tube area decrease", "setting": "[4]", "value": "-3.6% (inactive)"}, {"measurement": "GLP1 secretion stimulation", "setting": "[5]", "value": "0% (inactive)"}, {"measurement": "inhibition of viability", "setting": "[6]", "value": "1.63% (inactive)"}, {"measurement": "viability decrease (inhibition)", "setting": "[7]", "value": "7.7% (inactive)"}, {"measurement": "viability decrease (inhibition)", "setting": "[8]", "value": "-5.9% (inactive)"}, {"measurement": "remaining activity", "setting": "[9]", "value": "82.4% (inactive)"}, {"measurement": "fold change", "setting": "[10]; [18]", "value": "1.08 (inactive) and 0.969 (inactive)"}, {"measurement": "fold change", "setting": "[10]; [19]", "value": "1.15 and 0.987"}, {"measurement": "cell count", "setting": "[10]; [20]", "value": "10600 and 8940"}, {"measurement": "cell count", "setting": "[10]; [21]", "value": "9870 and 9220"}, {"measurement": "z-score", "setting": "[11]", "value": "0.675 (inactive) and 1.33 (inactive)"}]}
{"smiles": "COc1ccc2c(c1OC)C(=O)O[C@@H]2[C@H]1c2c(cc3c(c2OC)OCO3)CCN1C", "values": [{"measurement": "parasite load remaining", "setting": "[12]", "value": "89.7% (inactive) and 72.1% (inactive)"}, {"measurement": "viability", "setting": "[12]", "value": "104% and 75.4%"}, {"measurement": "nuclear beta-catenin stimulation", "setting": "[1]; at 10 µM", "value": "3.5% (inactive)"}, {"measurement": "nuclear beta-catenin stimulation", "setting": "[1]; stimulation, at 2 µM", "value": 0.1, "unit": "%"}, {"measurement": "insulin secretion stimulation", "setting": "[2]", "value": "2% (inactive)"}, {"measurement": "viability decrease", "setting": "[3]", "value": "55.6% (active)"}, {"measurement": "tube area decrease", "setting": "[4]", "value": "4.1% (inactive)"}, {"measurement": "GLP1 secretion stimulation", "setting": "[5]", "value": "-1.8% (inactive)"}, {"measurement": "inhibition of viability", "setting": "[6]", "value": "46.2% (inactive)"}, {"measurement": "viability decrease (inhibition)", "setting": "[7]", "value": "90.4% (active)"}, {"measurement": "viability decrease (inhibition)", "setting": "[8]", "value": "2.7% (inactive)"}, {"measurement": "remaining activity", "setting": "[9]", "value": "111% (inactive)"}, {"measurement": "fold change", "setting": "[10]; [18]", "value": "0.961 (inactive) and 0.857 (inactive) and 1.04 (inactive)"}, {"measurement": "fold change", "setting": "[10]; [19]", "value": "0.539 and 1.29 and 0.971"}, {"measurement": "cell count", "setting": "[10]; [20]", "value": "6010 and 7290 and 6960"}, {"measurement": "cell count", "setting": "[10]; [21]", "value": "6250 and 8520 and 6720"}, {"measurement": "remaining NAD", "setting": "[13]", "value": "10 nM (inactive)"}, {"measurement": "z-score", "setting": "[11]", "value": "0.555 (inactive) and 0.075 (inactive)"}]}
{"smiles": "CN1CCC[C@@H]1Cc1c[nH]c2ccc(CCS(=O)(=O)c3ccccc3)cc12", "values": [{"measurement": "nuclear beta-catenin stimulation", "setting": "[1]; at 10 µM", "value": "1.8% (inactive)"}, {"measurement": "nuclear beta-catenin stimulation", "setting": "[1]; stimulation, at 2 µM", "value": 1, "unit": "%"}, {"measurement": "insulin secretion stimulation", "setting": "[2]", "value": "3.3% (inactive)"}, {"measurement": "viability decrease", "setting": "[3]", "value": "30.6% (inactive)"}, {"measurement": "tube area decrease", "setting": "[4]", "value": "0.6% (inactive)"}, {"measurement": "GLP1 secretion stimulation", "setting": "[5]", "value": "5.3% (inactive)"}, {"measurement": "inhibition of viability", "setting": "[6]", "value": "36.8% (inactive)"}, {"measurement": "viability decrease (inhibition)", "setting": "[7]", "value": "19.5% (inactive)"}, {"measurement": "viability decrease (inhibition)", "setting": "[8]", "value": "-0.8% (inactive)"}, {"measurement": "remaining activity", "setting": "[9]", "value": "117% (inactive)"}, {"measurement": "fold change", "setting": "[10]; [18]", "value": "0.993 (inactive) and 0.947 (inactive)"}, {"measurement": "fold change", "setting": "[10]; [19]", "value": "1.11 and 0.557"}, {"measurement": "cell count", "setting": "[10]; [20]", "value": "9730 and 9170"}, {"measurement": "cell count", "setting": "[10]; [21]", "value": "9790 and 9680"}, {"measurement": "remaining NAD", "setting": "[13]", "value": "10 nM (inactive)"}, {"measurement": "z-score", "setting": "[11]", "value": "-0.6 (inactive) and -0.525 (inactive)"}]}
{"smiles": "CC[C@]1(O)C[C@H]2CN(CCc3c([nH]c4ccccc34)[C@@](C(=O)OC)(c3cc4c(cc3OC)N(C=O)[C@H]3[C@@](O)(C(=O)OC)[C@H](OC(C)=O)[C@]5(CC)C=CCN6CC[C@]43[C@@H]65)C2)C1", "values": [{"measurement": "parasite load remaining", "setting": "[12]", "value": "14.9% (inactive)"}, {"measurement": "viability", "setting": "[12]", "value": 84, "unit": "%"}, {"measurement": "nuclear beta-catenin stimulation", "setting": "[1]; at 10 µM", "value": "44% (active)"}, {"measurement": "nuclear beta-catenin stimulation", "setting": "[1]; stimulation, at 2 µM", "value": 76, "unit": "%"}, {"measurement": "insulin secretion stimulation", "setting": "[2]", "value": "-1.1% (inactive)"}, {"measurement": "viability decrease", "setting": "[3]", "value": "98.6% (active)"}, {"measurement": "tube area decrease", "setting": "[4]", "value": "109% (active)"}, {"measurement": "GLP1 secretion stimulation", "setting": "[5]", "value": "4.5% (inactive)"}, {"measurement": "inhibition of viability", "setting": "[6]", "value": "67% (active)"}, {"measurement": "viability decrease (inhibition)", "setting": "[7]", "value": "56% (active)"}, {"measurement": "viability decrease (inhibition)", "setting": "[8]", "value": "59.1% (active)"}, {"measurement": "remaining activity", "setting": "[9]", "value": "121% (inactive)"}, {"measurement": "AC50", "setting": "[14]", "value": "29.5 nM (active)"}, {"measurement": "AC50", "setting": "[15]", "value": "5.26 nM (active)"}, {"measurement": "IC50", "setting": "[16]", "value": "235 nM (active)"}, {"measurement": "fold change", "setting": "[10]; [18]", "value": "0.912 (inactive) and 1.12 (inactive)"}, {"measurement": "fold change", "setting": "[10]; [19]", "value": "1.85 and 0.866"}, {"measurement": "cell count", "setting": "[10]; [20]", "value": "1380 and 1910"}, {"measurement": "cell count", "setting": "[10]; [21]", "value": "1510 and 1710"}, {"measurement": "z-score", "setting": "[17]; MELAS cybrid survival, CellTiter-Glo 48 h, stronger effect = higher value", "value": "-2.16 (inactive)"}, {"measurement": "z-score", "setting": "[17]; Rieske KO mouse fibroblast survival, CellTiter-Glo 72 h", "value": 1.73}, {"measurement": "remaining NAD", "setting": "[13]", "value": "10 nM (inactive)"}, {"measurement": "z-score", "setting": "[11]", "value": "-0.515 (inactive) and -1.81 (inactive)"}]}
